Rows were chosen to be rich in hits. Some 32% of all compounds tested hit in one or more screens of this group.
CYP2C9 activ: activators of human CYP2C9; activation factor at 5 µM; P11712; actives 1.4% (n = 96,000); recombinant CYP2C9, luciferin-H conversion, luminescence; active compounds read high; factor 1 = untreated enzyme, 0 = blocked;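 active means activation factor of 2 or more for CYP2C9 at a 5 µM dose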
CYP2C9 inh: human CYP2C9 inhibition. CYP2C9 Supersomes, luciferin-H conversion, luminescence. inhibition, % at 5 µM. actives 20% (n = 96,000);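 active means blocking of liver enzyme CYP2C9 beyond about 50% at 5 µM, limit read from the data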
PostGolgi yeast: growth inhibition of a yeast mutant, post-Golgi transport screen; post-Golgi transport phenotypic cell assay; inhibition, % at 10 µM; actives 0.9% (n = 98,000); AID 739;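 further: yeast cells grown in 1536-well plates; yeast grown about 18 h at 30C before absorbance read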
CYP2C19 inhib: human CYP2C19 inhibition; CYP2C19 Supersomes, luciferin-H EGE luminescence, 30 min; actives 21% (n = 96,000); inhibition, % at 5 µM;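 active means CYP2C19 inhibition above a set limit at 5 µM in the primary screen, cut at about 50% in these data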
Target sequence (P33261 whole entry, looked up): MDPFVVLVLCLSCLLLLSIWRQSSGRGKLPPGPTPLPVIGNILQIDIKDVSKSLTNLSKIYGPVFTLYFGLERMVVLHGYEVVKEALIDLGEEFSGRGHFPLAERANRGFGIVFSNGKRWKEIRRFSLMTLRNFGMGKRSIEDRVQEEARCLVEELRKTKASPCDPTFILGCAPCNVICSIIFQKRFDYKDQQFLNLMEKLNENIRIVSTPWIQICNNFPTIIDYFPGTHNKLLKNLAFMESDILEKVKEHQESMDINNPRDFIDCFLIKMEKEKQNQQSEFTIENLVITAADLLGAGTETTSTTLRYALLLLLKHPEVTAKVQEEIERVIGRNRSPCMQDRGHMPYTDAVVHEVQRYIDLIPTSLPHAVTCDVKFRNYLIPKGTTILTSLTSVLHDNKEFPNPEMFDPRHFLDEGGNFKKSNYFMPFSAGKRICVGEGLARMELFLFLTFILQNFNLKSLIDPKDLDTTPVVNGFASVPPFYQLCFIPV
CYP2C19 activ: activators of human cytochrome P450 2C19; P33261; recombinant CYP2C19, luciferin-H EGE luminescence; active compounds read high; 0 = fully inhibited enzyme, 1 = untreated enzyme; activation factor at 5 µM; 96,000 tested, under 10 active; AID 1025;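 active means activation factor of at least 2 at 5 µM in the primary screen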
PostGolgi ctrl: growth of the yeast control strain, post-Golgi counter-screen; efflux-deficient yeast background strain, growth absorbance A615, 16 h; inhibition, % at 10 µM; actives 5% (n = 98,000); AID 738
A number is an active result; 0 = inactive; - = not tested or not shown. Unless noted, no stated cut-off is given here; in the data, active means inhibition above about 30%; inactive means the rest.

SMILES	CYP2C9 activ	CYP2C9 inh	PostGolgi yeast	CYP2C19 inhib	CYP2C19 activ	PostGolgi ctrl
CCOC(=O)c1c(N2C(=O)C3CC(C)=C(C)CC3C2=O)sc(C)c1C (stereo unspecified)	0	0	0	0	0	0
COc1ccc(N(CC(=O)Nc2ccc3c(c2)OCCO3)S(=O)(=O)c2c(C)nn(C)c2C)cc1	0	74	0	55	0	0
COc1cc(OC)c2c(c1)C(=O)c1cc(OC)cc(OC)c1C2=O	0	0	0	0	0	0
Cc1ccc(S(=O)(=O)N2CCN(C(=O)CSc3nnnn3C)C2)cc1	0	0	0	0	0	0
COc1cc(C2C(C#N)=C(N)Oc3n[nH]c(-c4ccncc4)c32)cc(OC)c1OC (stereo unspecified)	0	0	0	0	0	0
Cc1c(-c2nc(N)nc(Nc3ccccc3)n2)oc2ccccc12	0	83.7	33.3	0	0	77.6
Cn1c(CCNC(=O)c2cccs2)nnc1SCC(=O)N1CCN(c2ccccc2)CC1	0	0	0	0	0	0
CCOC(=O)C1(CC)CC(CSc2nc3ccccc3[nH]2)OC1=O (stereo unspecified)	0	82	0	52	0	0
CCOC(=O)Cn1c(=S)[nH]c2c(oc3ccc(Cl)cc32)c1=O	0	76	0	0	0	0
O=C(NCCCc1ccccc1)c1cnc2n(c1=O)CCS2	0	0	0	83	0	0
Cc1sc(NC(=O)CSc2nnc(-c3ccccc3)o2)c(C#N)c1C	0	0	0	0	0	46
CCc1c(C(C)S(=O)(=O)c2ccc(C)cc2)[nH]c(=O)n1-c1ccc(OC(F)(F)F)cc1 (stereo unspecified)	0	0	0	0	0	0
Cc1cccc(Nc2nnc(C)c(=O)n2N)c1	0	0	0	0	0	0
Cc1cc2cc3c(cc2nc1SCC(=O)Nc1nc(C)c(C)s1)OCO3	0	0	0	0	0	0
O=C(Nc1ccccc1)Nc1ccc(C(=O)N2CCOCC2)cc1	0	0	0	0	0	0
CCOC(=O)Cc1csc(SCC(=O)/C(C#N)=C(\C)N)n1	0	0	0	95	0	0
CCOc1cc(-c2cc(-c3ccc(C)cc3)nc(N)c2C#N)ccc1O	0	84	0	0	0	0
CN1CCN(CCCNC(=O)c2ccc3c(c2)N(Cc2ccccc2)CCS3)CC1	0	0	0	0	0	0
N=c1ccn(Cc2ccc(Cl)c(Cl)c2)cc1	0	0	0	0	0	0
CC1=C(C(=O)Nc2ccc(Cl)cc2)C(c2cccs2)n2nnnc2N1 (stereo unspecified)	0	0	0	0	0	0
CC(=O)Nc1ccc(S(=O)(=O)NCCSCc2c(Cl)cccc2Cl)cc1	0	76.8	0	73.1	0	0
C[C@@H](C(=O)NCc1ccccc1)N1C(=O)C2CC=CCC2C1=O (stereo partly specified)	0	0	0	0	0	0
CCOC(=O)c1cc2sccc2n1CC(=O)N1CCN(C(=O)c2ccco2)CC1	0	0	0	0	0	0
Cc1ccc(NCc2nnc(SCC(=O)NCCc3ccccc3)n2C)cc1	0	0	0	0	0	0
Cc1ccc(C)c(S(=O)(=O)Nc2ccccc2C(=O)Nc2cc(C)on2)c1	0	55.4	0	0	0	0
SMILES	CYP2C9 activ	CYP2C9 inh	PostGolgi yeast	CYP2C19 inhib	CYP2C19 activ	PostGolgi ctrl
O=C(OCn1nnc2ccccc2c1=O)c1cn(-c2ccccc2)nc1-c1cccnc1	0	0	34.2	0	0	0
O=C(Nc1ccccc1N1CCCCC1)c1ccco1	0	0	0	0	0	33.2
COC(=O)CC(NC(=O)c1ccc(C)cc1)c1ccc2c(c1)OCO2 (stereo unspecified)	0	68	0	78	0	0
Cc1ccc(C2=N/C(=C\N(C)C)C(=O)O2)cc1	0	0	0	0	0	0
Cc1ccccc1-n1c(SC/C(O)=C(\C#N)c2nc3ccccc3[nH]2)nnc1-c1ccncc1	0	95.1	0	86.3	0	0
COc1ccc(C(=O)CSc2nnc(C(CO)NC(=O)c3ccc(OC)cc3)n2C)cc1 (stereo unspecified)	0	71.4	0	0	0	0
O=C(O)CC1C(=O)OCN1C(=O)OCc1ccccc1 (stereo unspecified)	0	0	0	0	0	0
Cn1ncc(C#N)c1NC(=O)C1CC(c2c(F)cccc2Cl)=NO1 (stereo unspecified)	0	72	0	77	0	0
CC(c1ccccc1)N1CCn2c(nc3cc(NC(=O)c4cccs4)ccc32)C1 (stereo unspecified)	0	83.6	0	0	0	0
O=C1OCCC1Sc1nc(-c2ccccc2)cs1 (stereo unspecified)	2.1	0	0	87	0	0
Nc1c(C(=O)Nc2ccc(F)cc2)sc2nc(-c3ccco3)ccc12	0	0	0	0	0	40
Cc1ccc(C(C)C)c(OCC(=O)Nc2ccc(N3CCN(S(C)(=O)=O)CC3)cc2)c1	0	0	0	0	0	0
O=C(CN1CCN(S(=O)(=O)c2ccc(F)cc2)CC1)Nc1ccc2c(c1)OCCO2	0	0	0	0	0	0
O=C(CCCSc1nc2ccccc2s1)Nc1nccs1	0	88	0	79	0	0
Cn1nnc2cc(C(=O)N3CCSCC3)ccc21	0	0	0	0	0	0
CCc1ccc(C(C)NC(=O)/C=C/c2ccc(Br)cc2)cc1 (stereo unspecified)	0	0	0	0	0	0
O=C(c1ccc(O)cc1)c1ccc(C(=O)c2ccc(O)cc2)cc1	0	69	0	0	0	0
CCCCC(=O)Nc1cc(OC)c(NC(=O)C2CCCCC2)cc1OC	0	98.8	0	70.9	0	0
Cc1cc(NCCN2CCOCC2)n2ncc(-c3ccccc3)c2n1	0	0	0	0	0	0
Cc1cc(NC(=O)c2cncc(Br)c2)no1	0	0	0	0	0	0
Cc1ccc(C2NC(c3ccc(C)cc3)C(C)C(=NO)C2C)cc1 (stereo unspecified)	0	51	0	93	0	0
NC(=O)N1OCC2COc3ccc4ccccc4c3C21 (stereo unspecified)	2.1	0	0	0	0	0
CCCCCC(=O)Nc1c(-c2cccs2)c(=O)c2ccccc2n1C	0	0	0	0	0	0
Cc1nnc(SCC(=O)Nc2ccccc2NC(=O)CSc2nnc(C)s2)s1	0	0	0	0	0	0
Cc1cc(NC(=O)CS(=O)(=O)c2cn(Cc3cccc(F)c3)c3ccccc23)no1	0	71.5	0	57.3	0	0
SMILES	CYP2C9 activ	CYP2C9 inh	PostGolgi yeast	CYP2C19 inhib	CYP2C19 activ	PostGolgi ctrl
COc1ccc(Cn2ccc(=O)c(Cc3c(Cl)cccc3Cl)c2C)cc1	0	0	0	76.8	0	0
Cc1c(Cl)cccc1NC(=O)c1cc(-c2ccccc2O)n[nH]1	2.7	0	0	0	0	0
O=C(COc1ccc(Cl)cc1Cl)N1CCCN(C(=O)COc2ccc(Cl)cc2Cl)CC1	0	0	0	0	0	74.9
COc1ccc(NC(=O)CN(C)C(=O)c2ccc(C)s2)cc1	0	0	0	0	0	0
COc1cc(NC(=O)c2cc(C(C)C)on2)c(OC)cc1Cl	0	0	0	0	0	0
CN(C(=S)NC(=O)c1ccccc1Br)C1CCCCC1	0	0	0	0	0	0
COc1oc(-c2ccccc2)nc1C(F)(F)F	0	0	0	0	0	0
O=C(Cn1cnc2c(nnn2-c2ccccc2)c1=O)NCC1CCCO1 (stereo unspecified)	0	0	0	0	0	0
Cc1cc(C)n(-c2nc3ccccc3nc2N2CCN(C(=O)c3ccc(Cl)cc3)CC2)n1	0	60.4	0	0	0	0
COC(=O)Sc1nc(N2CCOCC2)c2c(c1C#N)CC(C)(C)OC2	0	83	0	62	0	0

Compound activity (PubChem)
